Source: the supplement of paper PMC8726507
A number with no mark means an inactive call.

What follows are compounds tested on Plasmodium falciparum NF54-HGL (transmission to Anopheles stephensi) (assay: percentage of barcode signal found in uninfected mosquitoes (transmission-blocking activity); higher = stronger blocking of transmission to mosquito, active = 80 or more). Conditions: 10 µM; gametocyte preincubation time 24 h; readout time post-feed 8 days.
Description: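 The mixture was fed to Anopheles stephensi in 96-well plates as blood meals tagged with DNA-barcoded Asaia bacteria. Eight days later, mosquitoes were classed infected or uninfected by luminescence (mean + 5 SD of unfed controls). Barcodes were quantified by Luminex MagPlex-TAG in the pooled uninfected and infected Asaia cultures, background-corrected, and the score is % of barcode signal in uninfected mosquitoes = 100*Iu/(Iu+Ii).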

| SMILES | percentage of barcode signal found in uninfected mosquitoes |
| --- | --- |
| C[C@H]1c2cccc(O)c2C(=O)C2=C(O)[C@]3(O)C(=O)C(C(N)=O)=C(O)[C@@H](N(C)C)[C@@H]3[C@@H](O)[C@@H]21 | 41.2% |
| Cc1ccc(NC(=O)CC2COc3ccccc3O2)cc1Cl (configuration not stated) | 38.8% |
| CC(C)(C)c1cc(C(=O)Nc2cccnc2)cc(C(=O)Nc2cccnc2)c1 | 41.8% |
| CC(Oc1cccc(Cl)c1)C(=O)Nc1ccc2oc(-c3ccncc3)nc2c1 (configuration not stated) | 47.8% |
| Cc1nc(-c2cccc(NCc3ccccc3)c2)[nH]c1C | 2.32% |
| COc1cc2ncnc(NC3CCN(Cc4ccccc4)CC3)c2cc1OC | 31% |
| CCN(CC)S(=O)(=O)c1ccc(Cl)c(C(=O)Nc2ccc3nc(C)sc3c2)c1 | 86.1% (active) |
| CCc1nc2ccc(C(=O)NCc3ccc4c(c3)OCO4)cn2c1N(C)Cc1cccs1 | 22.1% |
| CCCS(=O)(=O)N1CCC(CO)(Cc2ccccc2C(F)(F)F)CC1 | 39.3% |
| Cc1cc(C(=O)Nc2ccc(-c3ccccc3)cc2)no1 | 64% |
| COc1ccc(OC(C)C(=O)Nc2ccc(Cl)cc2C)cc1 (configuration not stated) | -0.09% |
| Brc1c(-c2ccc3c(c2)OCO3)nc2ncccn12 | 6.02% |
| Nc1ncc(-c2ccc(C(F)(F)F)nc2)cc1-c1ccc(C(F)(F)F)nc1 | 1.73% |
| COc1ccc(OC)c(NCc2ccc3nc(N)nc(N)c3c2Cl)c1 | 94.7% (active) |
| Cc1nn2c(=O)c3c([nH]c2c1-c1ccc(Cl)cc1)CCCC3 | 40.4% |
| Nc1ncnc2c1ncn2C[C@@H](O)[C@@H](O)C(=O)O | 39.9% |
| Nc1ncnc2c1ncn2[C@@H]1O[C@H](COS(=O)(=O)NC(=O)c2ccccc2O)[C@@H](O)[C@H]1O | -0.124% |
| CCOc1ccc(-c2nc(NC(=O)CS(=O)(=O)c3ccccc3)sc2C)cc1 | -3.11% |
| O=C(Nc1nc(-c2ccccn2)cs1)C1CC1c1ccccc1F (configuration not stated) | 53.8% |

Same assay, conditions: 20 µM; gametocyte preincubation time 24 h; readout time post-feed 8 days

| SMILES | percentage of barcode signal found in uninfected mosquitoes |
| --- | --- |
| O=C(OCc1ccccc1)N1CCC(c2cc(-c3ccncc3)c(-c3ccc(F)cc3)[nH]2)CC1 | 16.8% |
| COc1ccc(Oc2ccc([C@@H](C)N(C)c3ncc4c(N)nc(N)nc4n3)cc2)cc1 | 72.1% |
| CC(C)(C)c1ccc(N[C@@H]2CCCC[C@H]2NC(=O)c2ccco2)cc1 | 31.3% |
| COc1ccc(CN2CCOc3ccc(C(C)(O)CN(C)C)cc3C2)cc1C (configuration not stated) | 36.4% |
| O=C(NCCN1CCCC1)c1cc(NCCN2CCOCC2)nc2ccc(Cl)cc12 | 88% (active) |
| CC(C)(C)c1cc(C(=O)N2CCN(c3nccnc3C#N)CC2)n(Cc2ccccc2)n1 | 33.5% |
| Nc1ccc2ncnc(Nc3ccc(OCc4cccc(F)c4)c(Cl)c3)c2c1 | 17.8% |
| O=C(NCCc1ccn(-c2ccccc2)n1)C1CCCCC1 | 3.62% |
| CCc1ccc([C@@H]2C[C@H](C(F)(F)F)n3ncc(C(=O)NCc4ccc(OC)cc4)c3N2)cc1 | 8.67% |
| NCC(c1cccs1)S(=O)(=O)c1ccccc1 (configuration not stated) | 17.5% |
| COc1ccc(S(=O)(=O)Nc2ccc(CN3CCN(C(=O)c4cccc(C#N)c4)CC3)cc2)cc1 | 8.68% |
| COc1cccc(OC)c1C(=O)Nc1ccc(Cl)c(-c2nc3ccccc3s2)c1 | 13.2% |
| Cc1ccc2[nH]c(C3CCCNC3)c(-c3ccncc3)c2c1 (configuration not stated) | 79.4% |
| O=C(Nc1ccc(C(F)(F)F)c(C(F)(F)F)c1)c1cc(Cl)ccc1O | 69.4% |
| Cn1ccnc1CNCCS(=O)(=O)c1cccc(Nc2ccc(-c3cccc(F)c3)cn2)c1 | 0.967% |
| CS(=O)(=O)N1CCC(Cn2nc(Cc3cccc4ccccc34)c3c(N)ncnc32)CC1 | 28.2% |
| NCCN(C(=O)c1ccc(Cl)cc1Cl)c1ccc(OCc2ccc(Cl)cc2)cc1 | 65.8% |
| CC(C)n1nc(-c2cc3c(Cl)cccc3[nH]2)c2c(N)ncnc21 | 53.6% |
